# Measured values from PubChem BioAssay (NCI).
# The panel holds about 79,000 compounds, 15% with a hit somewhere; the sample as a whole holds those more often. Values without a mark were called inactive. The source made the active and inactive calls. No stated cut-off is given here; in the data, active means growth inhibition above about 70%; inactive means the rest.
# How the values were obtained:
# [1] = NCI Yeast Anticancer Drug Screen. Data for the rad50 strain (AID 155);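 further: 0% = growth of vehicle-only cultures of the same strain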; settings: S. cerevisiae rad50 strain growth inhibition; at 50.0 µM; hits give high values
# Summary of the method: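 Compounds were tested on a yeast strain with an engineered DNA damage repair alteration; the reported value is growth inhibition normalised to vehicle treatment.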
# [2] = NCI Yeast Anticancer Drug Screen. Data for the mec2-1 strain (AID 157); settings: S. cerevisiae mec2-1 strain, at 50.0 µM, hits give high values
# Summary of the method: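 Compounds were applied to mec2-1 yeast cells. Their growth was then compared with that of vehicle-treated cultures to give growth inhibition.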
# [3] = NCI Yeast Anticancer Drug Screen. Data for the sgs1 mgt1 strain (AID 161);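 further: 0% = growth of cultures given vehicle only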; settings: S. cerevisiae sgs1 mgt1 strain, at 50.0 µM, hits give high values
# Summary of the method: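 This yeast growth screen uses a strain with defined DNA-repair lesions; compound-treated growth is compared with vehicle-treated growth.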
# [4] = NCI Yeast Anticancer Drug Screen. Data for the cln2 rad14 strain (AID 165);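 further: 0% = growth equal to vehicle treated cultures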; settings: S. cerevisiae cln2 rad14 strain, at 50.0 µM, hits give high values
# Summary of the method: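 Strain: cln2 rad14 yeast, altered in cell cycle control and DNA damage repair. Read-out: growth inhibition vs vehicle.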
# [5] = NCI Yeast Anticancer Drug Screen. Data for the bub3 strain (AID 167); settings: S. cerevisiae bub3 mutant strain, at 50.0 µM, hits give high values
# Summary of the method: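 Growth of a checkpoint-deficient yeast mutant is measured after compound exposure. Values represent inhibition relative to vehicle.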
# [6] = NCI Yeast Anticancer Drug Screen. Data for the mlh1 rad18 strain (AID 175); settings: S. cerevisiae mlh1 rad18 strain growth inhibition; at 50.0 µM; hits give high values
# Summary of the method: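 A repair-deficient yeast strain is exposed to test compound, and growth is scored relative to vehicle-treated controls.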
SMILES,growth inhibition [1],growth inhibition [2],growth inhibition [3],growth inhibition [4],growth inhibition [5],growth inhibition [6]
O=C(Nc1cc(C(F)(F)F)ccc1Cl)c1ccccc1F,17.1%,29.1%,-6.95%,-9.15%,34.9%,18.6%
CN(/N=C/C=N/N(C)C1=NCCCN1)C1=NCCCN1,-0.95%,1.15%,3.8%,9.1%,13.2%,-6.35%
COC(=O)C(Br)C(Br)c1ccc(OC)c(OC)c1 (configuration not stated),-5.15%,-9.8%,13.3%,-30.6%,22.9%,16.2%
CC(=O)OCC(=O)[C@H]1CC[C@@H]2[C@]1(C)CC=C1[C@]23C=C[C@]2(C[C@@H](OC(C)=O)CC[C@]12C)C1C(=O)OC(=O)C13 (some centres not stated),-9.65%,3.4%,-0.6%,-8.35%,4.65%,26.9%
Nc1c(C(=O)Nc2ccc(S(N)(=O)=O)cc2)[n+]([O-])c2ccccc2[n+]1[O-],-7.9%,-9.8%,0.5%,1%,-9.95%,-6.45%
COc1ccc(/C(=N\NC(=O)C(=O)NN)C(c2ccc(OC)cc2)C2(O)C(=O)Nc3ccccc32)cc1 (configuration not stated),-19.6%,-20.2%,-22.6%,-65.1%,12.9%,-18.1%
COc1cc(-c2cc(=O)c3cc4c(cc3[nH]2)OCO4)cc(OC)c1O,-19.9%,-14.1%,-4.5%,13.4%,-12.3%,-9.85%
NC(=S)N/N=C\CC(O)(C(F)(F)F)C(F)(F)F,-16.7%,-19.2%,-7.45%,0.5%,7.1%,-2.3%
CCC(=O)OCc1ccc(Cl)cc1,23.9%,11.4%,7.9%,8.6%,12.4%,4.9%
CC1CC[N-]CC1.CC1CC[N-]CC1.[Cl][Pt+2][Cl],-19.9%,-6.7%,-17.6%,-34%,-2.2%,5.8%
CCOC(=O)c1nc(SC)sc1NC(=O)c1ccc(OC)cc1,12.8%,-7.3%,13.1%,6.2%,17.7%,-4.65%
CC1(C)C(CCO)CC1CCO (configuration not stated),2.25%,-2.5%,-1.45%,-0.45%,0.4%,-7.5%
C=C(C)C(=O)O[C@H]1CC2=C[C@@H](C[C@@]3(C)O[C@@H]3[C@H]3OC(=O)C(=C)[C@@H]31)OC2=O,-8.35%,10.1%,22.2%,6.4%,-10%,-5.15%
O=C1NC(=S)NC(=O)C1=Cc1ccccc1OCc1ccccc1,-19.4%,-16.1%,-0.55%,-50.6%,1.6%,-16.6%
c1ccc(-c2ccc3ncccc3c2)cc1,-17.9%,3.5%,5.05%,-34.4%,-0.4%,2.3%
CCN(CC)CCN1C(=O)NC2(CCCCC2)C1=O,19.5%,-0.8%,18.8%,16%,10.6%,20.8%
C[N+](C)(Cn1nc(Cl)c2ccc([N+](=O)[O-])cc21)Cn1nc(Cl)c2ccc([N+](=O)[O-])cc21,43.6%,-5%,18.8%,28.1%,-0.25%,27.9%
N#CC(c1ccccc1)C(c1ccccc1)c1cccc2ccccc12 (configuration not stated),12.2%,12.3%,5.7%,-6.85%,-3.3%,15.6%
O=C(Nc1ccc(Cl)cc1Cl)C1C(=O)C(=O)N(c2ccc(Cl)cc2Cl)C1=O (configuration not stated),10.8%,-10.1%,-1.35%,26%,0.8%,14.4%

SMILES,growth inhibition [1],growth inhibition [2],growth inhibition [3],growth inhibition [4],growth inhibition [5],growth inhibition [6]
CCC1(O)C(=O)c2ccccc2N(c2ccccc2)C1=O (configuration not stated),9.05%,3.7%,4%,-5.85%,8.3%,18.2%
CN(C)CCC1(C#N)CCCCC1,5.3%,23.3%,10.4%,-19.3%,12.4%,1.65%
O=C(O)C1(N(CCO)CCO)CCCC1,-15.6%,-11.7%,3.4%,-35.3%,-11.2%,-1.65%
C=CCCCCCCCCC(=O)N(CC#N)CC(C)C,79.1% (active),82% (active),91.5% (active),76% (active),87.2% (active),91.5% (active)
CCCCCCCCCCP(=O)(O)CCCCCCCCCC,8.3%,-3.8%,9.9%,-144%,21.7%,-16.3%
O=C1CC(=O)N(CCc2ccccc2)S(=O)(=O)N1CCc1ccccc1,-8.9%,-21.4%,-14.2%,30.4%,-15.2%,-32.8%
CCOC(OCC)n1ncnc1NC(=S)NCc1ccccc1,-15.4%,-23.6%,3.75%,-2.7%,-5.85%,-11.2%
CC(C)CCC(C)c1ccncc1 (configuration not stated),11.7%,0.4%,-7.05%,-6.5%,3.35%,0.45%
CCOC(=O)CCN1C(=O)C(=O)N(c2ccc(OC)cc2)C1=S,-7%,-6.6%,3.75%,-57.1%,5%,-5.6%
CCCCCCCCCCCC1=c2o[nH]c2=C(c2ccccn2)C(=O)C1=O,-15.2%,-6.6%,6.5%,-45.5%,11.4%,-0.75%
CC1=C(C(=O)CC(=O)C(=O)Nc2ccc(C)cc2)Sc2ccccc2N1,-7.35%,21.1%,-16.4%,21.9%,-9.1%,-8.25%
COc1cc(Cl)ccc1NC(=O)Oc1ccc(C=O)cc1OC,3.8%,10.2%,6.75%,9.85%,17.9%,10.8%
CCCSS[C@H]1NC(=O)[C@H]1NC(=O)COc1ccccc1,31.1%,8.5%,1.4%,3.05%,19.1%,-3.6%
CN(C)c1nnnn1Cc1ccccc1,-1.35%,-3.8%,-7.25%,-26.3%,5.65%,1.8%
CCCC1([N+](=O)[O-])CCC(C)(O)C(C(C)=O)C1 (configuration not stated),-4.3%,-3.8%,0.9%,-3.35%,-4.8%,17.4%
COc1ccc(C2=CN(S(=O)(=O)c3ccc(C)cc3)CCc3ccccc32)cc1,-31.4%,-10.9%,-31.8%,-59.8%,-6.6%,-23.7%
O=S(=O)(O)CCCCCO,-6.45%,-18.7%,-15.7%,-46.8%,-2.85%,-9.95%
CC1(C)CCCC(OC(=O)c2ccc([N+](=O)[O-])cc2)C1 (configuration not stated),10.4%,-17.5%,-1.3%,-2.05%,7.5%,-10.6%
